Reference: the supplement of paper PMC3545927
This is one part of the list. The hit rate among all sequences tested is not known here.

Molecular target: furin, P09958
Experiment: furin cleavage Z-score vs untreated control; higher = more cleavage, active = 3.5 or more, inactive = 1 or less, 8 variable residues between constant flanks
Procedure: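 Multiplexed peptide-cDNA fusion cleavage assay. 8-mer variable peptides flanked by constant Cys-Ala (N-term) and Ala-Gly-Asn-Ala-Ser-Ala-Ser-Ala (C-term) and conjugated to a cDNA oligonucleotide were bead-immobilised via the N-terminus. They were treated with purified furin at a 1:10 enzyme:substrate ratio in 50 mM HEPES pH 7.5, 1 mM CaCl2, 100 mM NaCl for 7.5, 15 or 30 min. Released cDNA was counted by next-generation sequencing, and log counts versus no-furin controls were lowess-adjusted and converted to robust Z-scores.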

Chain of furin, P09958 (P09958 whole entry): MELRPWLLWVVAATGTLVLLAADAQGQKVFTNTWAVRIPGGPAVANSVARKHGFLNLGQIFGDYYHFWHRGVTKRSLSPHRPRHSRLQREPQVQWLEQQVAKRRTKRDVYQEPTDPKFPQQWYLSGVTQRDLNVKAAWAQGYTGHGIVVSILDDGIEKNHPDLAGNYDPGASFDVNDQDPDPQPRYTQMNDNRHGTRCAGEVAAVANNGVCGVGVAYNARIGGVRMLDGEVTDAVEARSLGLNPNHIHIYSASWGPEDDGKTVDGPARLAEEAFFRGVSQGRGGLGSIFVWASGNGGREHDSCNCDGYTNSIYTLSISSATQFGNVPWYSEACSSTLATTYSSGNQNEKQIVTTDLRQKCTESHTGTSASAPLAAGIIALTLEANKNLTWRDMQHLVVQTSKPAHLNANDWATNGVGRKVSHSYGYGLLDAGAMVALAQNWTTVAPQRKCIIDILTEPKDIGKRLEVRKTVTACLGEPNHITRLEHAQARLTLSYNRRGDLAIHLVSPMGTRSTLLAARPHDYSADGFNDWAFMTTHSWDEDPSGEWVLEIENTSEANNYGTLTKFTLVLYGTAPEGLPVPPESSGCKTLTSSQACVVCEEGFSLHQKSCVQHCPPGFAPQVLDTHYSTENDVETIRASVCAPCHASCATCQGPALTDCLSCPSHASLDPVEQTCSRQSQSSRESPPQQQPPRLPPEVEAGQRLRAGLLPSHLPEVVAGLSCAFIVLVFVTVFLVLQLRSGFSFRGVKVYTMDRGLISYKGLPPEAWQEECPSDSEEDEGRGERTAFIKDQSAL

Sequence	furin cleavage Z-score (7.5 min)	furin cleavage Z-score (15 min)	furin cleavage Z-score (30 min)
CAYTNVDQDLAGNASASA [HC711]	-0.889 (inactive)	-0.433 (inactive)	-0.26 (inactive)
CALTVPASAYAGNASASA [HC253]	0.273 (inactive)	-0.258 (inactive)	0.0356 (inactive)
CAGPRRPMRPAGNASASA [FS-785]	0.568 (inactive)	-0.102 (inactive)	-1.31 (inactive)
CACGDIINGLAGNASASA [HC657]	-0.652 (inactive)	-0.156 (inactive)	0.306 (inactive)
CAENDTDVFVAGNASASA [HC426]	-0.537 (inactive)	0.514 (inactive)	-0.867 (inactive)
CALRFCALARAGNASASA [HC620]	1.83	0.507 (inactive)	-0.572 (inactive)
CALREEVSFRAGNASASA [HC1231]	-0.828 (inactive)	-0.657 (inactive)	-0.791 (inactive)
CAAPPRRKRRAGNASASA [FS-976]	7.74 (active)	7.56 (active)	5.8 (active)
CARCQRDAMCAGNASASA [FS-2651]	-1.14 (inactive)	0.877 (inactive)	1.14
CAGRSEFKRCAGNASASA [FS-1331]	-0.855 (inactive)	-0.736 (inactive)	-0.471 (inactive)
CACRKRRKRCAGNASASA [FS-17]	4.55 (active)	0.934 (inactive)	1.07
CAVRNRRKRKAGNASASA [FS-1434]	8.59 (active)	9.19 (active)	8.05 (active)
CAEMPRDRRRAGNASASA [FS-325]	-1.37 (inactive)	-0.519 (inactive)	-0.0256 (inactive)
CALRFRRKRRAGNASASA [FS-826]	11.4 (active)	12.4 (active)	10.4 (active)
